Test [1] is described as follows: qHTS of pediatric cancer cell lines to identify multiple opportunities for drug repurposing: Primary screen for DAOY cells (AID 1347090). Also: nearly all actives have a fitted effect of over 55% in size. Also: potency is read from the fitted curve at half-maximal effect. Summed up:
(§1)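 Eight- or eleven-point concentration series, 48 h treatment at 37 degrees C in growth media; readout CellTiter-Glo luminescence. Potency and efficacy were taken from the concentration-response curves.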
Background: qHTS replaces the single test concentration by a dilution series.

The nature of test [2]: qHTS of pediatric cancer cell lines to identify multiple opportunities for drug repurposing: Primary screen for A673 cells (AID 1347092). Also: potency is read from the fitted curve at half-maximal effect; nearly all actives have a fitted effect of over 45% in size. In short, it runs like this: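 Cells are plated, rested 5 h, dosed by pintool, incubated 48 h, then lysed with CellTiter-Glo and read by luminescence. DMSO is the neutral control; bortezomib at 2.3 uM final is the positive control.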
The nature of test [3]: qHTS of pediatric cancer cell lines to identify multiple opportunities for drug repurposing: Primary screen for NB-EBc1 cells (AID 1347095). Also: potency is read from the fitted curve at half-maximal effect. Summed up: (§2)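 Luminescence from CellTiter-Glo served as readout of metabolically active cells after 48 h compound exposure. Titrations: MIPE 11-point, from 0.78 nM; NPC 8-point, from 0.59 nM (final). Concentration-response curves came straight from the primary screen.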

Test [4] in a line: qHTS of pediatric cancer cell lines to identify multiple opportunities for drug repurposing: Primary screen for U-2 OS cells (AID 1347096). Also: nearly all actives have a fitted effect of over 50% in size. In short, it runs like this:
(§3)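 Cells (500-1,000/well) in growth media were settled 5 h at 37 degrees C, then given compounds for 48 h. Viability was read as CellTiter-Glo luminescence. Primary runs used MIPE at 11 points (0.78 nM-46 µM) and NPC at 8 points (0.59 nM-46 µM); follow-ups used 11 points.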

Test [5] in a line: qHTS of pediatric cancer cell lines to identify multiple opportunities for drug repurposing: Primary screen for LAN-5 cells (AID 1347100). Also: potency is read from the fitted curve at half-maximal effect. Summed up: as §3
Test [6] can be described thus: qHTS of pediatric cancer cell lines to identify multiple opportunities for drug repurposing: Primary screen for MG 63 (6-TG R) cells (AID 1347105). Also: nearly all actives have a fitted effect of over 50% in size. Also: potency is read from the fitted curve at half-maximal effect. In short, it runs like this: as §2
A short description of test [7]: qHTS of pediatric cancer cell lines to identify multiple opportunities for drug repurposing: Primary screen for control Hh wild type fibroblast cells (AID 1347106).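 Also: series mostly up to about 46 µM; a drop in luminescence marks cytotoxicity and a rise apparent proliferation; nearly all actives have a fitted effect of over 55% in size.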 Summed up: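 Viability after 48 h compound treatment at 37C, 500-1,000 cells/well, read as ATP luminescence with CellTiter-Glo. Primary screens used 11-point (MIPE, 0.78 nM-46 µM) or 8-point (NPC, 0.59 nM-46 µM) final concentrations; follow-up screens used 11-point dilutions.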

Test [8] in a line: qHTS of pediatric cancer cell lines to identify multiple opportunities for drug repurposing: Confirmatory screen for NB1643 cells (AID 1347109). Also: nearly all actives have a fitted effect of over 45% in size. Also: potency is read from the fitted curve at half-maximal effect. In short, it runs like this: as §3
Test [9] in a line: qHTS of pediatric cancer cell lines to identify multiple opportunities for drug repurposing: Primary screen for SK-N-MC cells (AID 1347093). Also: potency is read from the fitted curve at half-maximal effect. In short, it runs like this: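 Metabolically active cells were quantified by ATP-dependent luminescence (CellTiter-Glo, 15 min at room temperature) following 48 h treatment. Cells had been plated at 500-1,000 per well and settled for 5 h beforehand.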

The nature of test [10]: qHTS of pediatric cancer cell lines to identify multiple opportunities for drug repurposing: Primary screen for SK-N-SH cells (AID 1347098). Also: nearly all actives have a fitted effect of over 65% in size. Also: potency is read from the fitted curve at half-maximal effect. Summed up: (§4)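 Cells (500-1,000/well) rested 5 h, then received compounds for 48 h; metabolically active cells were measured by CellTiter-Glo luminescence. Final concentrations spanned up to 46 µM (MIPE, 11-point) or 0.59 nM-46 µM (NPC, 8-point) in primary screens, 11-point in follow-ups.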

Test [11] is described as follows: qHTS of pediatric cancer cell lines to identify multiple opportunities for drug repurposing: Primary screen for NB1643 cells (AID 1347099). Also: nearly all actives have a fitted effect of over 50% in size. Also: potency is read from the fitted curve at half-maximal effect. In short, it runs like this:
as §2

A short description of test [12]: qHTS of pediatric cancer cell lines to identify multiple opportunities for drug repurposing: Primary screen for BT-12 cells (AID 1347101). Also: nearly all actives have a fitted effect of over 25% in size. Also: potency is read from the fitted curve at half-maximal effect. Summed up: as §4
The nature of test [13]: qHTS of pediatric cancer cell lines to identify multiple opportunities for drug repurposing: Primary screen for Rh18 cells (AID 1347102). Also: nearly all actives have a fitted effect of over 65% in size. Summed up:
as §3

The nature of test [14]: qHTS of pediatric cancer cell lines to identify multiple opportunities for drug repurposing: Primary screen for OHS-50 cells (AID 1347103). Also: nearly all actives have a fitted effect of over 40% in size. Also: potency is read from the fitted curve at half-maximal effect. Summed up:
as §4

The nature of test [15]: qHTS of pediatric cancer cell lines to identify multiple opportunities for drug repurposing: Primary screen for Rh30 cells (AID 1347107). Also: series mostly up to about 46 µM; nearly all actives have a fitted effect of over 75% in size. Summed up: as §3
Test [16] can be described thus: qHTS of pediatric cancer cell lines to identify multiple opportunities for drug repurposing: Primary screen for RD cells (AID 1347104). Also: nearly all actives have a fitted effect of over 55% in size. Also: potency is read from the fitted curve at half-maximal effect. Summed up:
as §2

Test [17] in a line: qHTS of pediatric cancer cell lines to identify multiple opportunities for drug repurposing: Primary screen for BT-37 cells (AID 1347094). Also: potency is read from the fitted curve at half-maximal effect. In short, it runs like this: as §2
The nature of test [18]: qHTS of pediatric cancer cell lines to identify multiple opportunities for drug repurposing: Primary screen for Rh41 cells (AID 1347108). Also: nearly all actives have a fitted effect of over 70% in size. Also: potency is read from the fitted curve at half-maximal effect. In short, it runs like this:
as §2

A short description of test [19]: qHTS of pediatric cancer cell lines to identify multiple opportunities for drug repurposing: Primary screen for Saos-2 cells (AID 1347097). Also: nearly all actives have a fitted effect of over 40% in size. Also: potency is read from the fitted curve at half-maximal effect. Summed up:
as §2

Test [20] can be described thus: qHTS of pediatric cancer cell lines to identify multiple opportunities for drug repurposing: Primary screen for SJ-GBM2 cells (AID 1347091). Also: potency is read from the fitted curve at half-maximal effect. Summed up:
as §1

Here are results for 16 molecules from PubChem BioAssay (NCATS).

Inconclusive results are not listed. Activity calls are given as the source filed them. Calls follow the shape of the dose curve; as a rule, active = well fitted curve in the direction sought with a large enough effect; inconclusive = small, poorly fitted or top-dose-only effect, or another doubt; inactive = no such curve, though single readings can be large; an effect the other way counts as inactive or inconclusive.

As to `COc1ccc2c(c1)c(C1=C(c3c[nH]c4ccccc34)C(=O)NC1=O)cn2CCCN(C)C`, the Potency result in test [1], in test [4], in [6] and in test [7] was “inactive” each time. Moreover, the Potency in [2] was 23.5 µM (active); in test [3], 20.9 µM (active); in test [5] it was 16.6 µM (active); in [8], 20.8 µM (active).

For the molecule `CNC(=O)c1ccc2c(C(=Nc3cccc(CN(C)C)c3)c3ccccc3)c(O)[nH]c2c1`, the Potency result in test [1], in test [4], in test [12], in test [13], in test [6] and in test [7] was “inactive” in each case. For the same molecule, the Potency entry in [15] was “inactive”. Also, the Potency in test [2] was 11.8 µM (active); in test [9], 23.5 µM (active); in [10], 21.5 µM (active); in test [11] it was 16.6 µM (active); in test [14] it was 13.7 µM (active).

On to `CC(=O)O[C@]1(C(C)=O)CC[C@H]2[C@@H]3C=C(Cl)C4=CC(=O)[C@@H]5C[C@H]5[C@]4(C)[C@@H]3CC[C@@]21C`, for which the Potency in [1] was 18.7 µM (active); in test [2] it was 0.469 µM (active); in [9], 7.43 µM (active); in test [10] it was 12.1 µM (active); in [11], 14.8 µM (active); in [12] it was 3.43 µM (active). Moreover, the Potency is 3.43 µM (active) in test [14] and 18.7 µM (active) in test [16]. The Potency entry in [4] and in test [13] was “inactive” in each case.

`Cc1cc2c(cc1C1(c3ccc(C(=O)O)cn3)CC1)C(C)(C)CCC2(C)C`: the Potency result in [1], in [9], in test [17], in [4], in [10] and in test [5] was “inactive” throughout. Also, the Potency result in [6], in test [7] and in test [18] was “inactive” in each case.

For the molecule `Nc1ncnc2c1c(-c1cccc(OCc3ccccc3)c1)cn2C1CC(CN2CCC2)C1` (configuration not stated), the Potency result in [1], in test [17], in test [4], in test [12], in [13] and in test [7] was “inactive” in each case. In addition, the Potency is 10.5 µM (active) in [3]; 3.32 µM (active) in test [19]; 4.69 µM (active) in test [5]; 0.968 µM (active) in test [14]; 7.43 µM (active) in [16]; 2.96 µM (active) in [18].

In the case of `COc1ccc2nc3cc(Cl)ccc3c(Nc3cc(CN4CCCC4)c(O)c(CN4CCCC4)c3)c2n1`, the Potency result in test [1], in test [4], in [19], in test [11], in test [13] and in test [6] was “inactive” each time. For the same molecule, the Potency entry in test [7], in test [15] and in [18] was “inactive” in each case.

For the molecule `Cc1ccc2c(c1)C(=O)[C@]1(O)CCN(c3ccccc3)C1=N2`, the Potency entry in test [1], in test [17], in test [4], in test [7] and in test [15] was “inactive” each time. For the same molecule, the Potency in test [9] is 20.9 µM (active); in [3] it was 7.43 µM (active).

Turning to `CC(C)C[C@H](NC(=O)c1cc2ccccc2s1)C(=O)N1CCN(C(=O)[C@H](CO)NS(=O)(=O)c2ccc(Cl)cc2Cl)CC1`, the Potency in test [20] is 18.7 µM (active); in test [2], 23.5 µM (active); in test [9], 10.5 µM (active); in [17], 15.3 µM (active); in [3] it was 26.4 µM (active); in test [19] it was 14.8 µM (active). Further, the Potency in [11] is 23.5 µM (active); in test [12] it was 0.001 µM (active); in [14], 21.7 µM (active); in test [16], 29.6 µM (active). The Potency entry in [7] is “inactive”.

In the case of `CO[C@@H]1C(N(C)C(=O)c2ccccc2)C[C@H]2O[C@]1(C)n1c3ccccc3c3c4c(c5c6ccccc6n2c5c31)C(=O)NC4=O` (some centres not stated), the Potency in test [20] is 2.35 µM (active); in test [2] it was 2.96 µM (active); in test [9], 1.32 µM (active); in test [10] it was 6.07 µM (active); in test [6], 1.48 µM (active). Further, the Potency result in test [17], in [14], in test [15] and in test [18] was “inactive” each time.

On to `CCCCC(C)(C)[C@H](O)C=C[C@H]1[C@H](O)CC(=O)[C@H]1CC=CCCCC(=O)O`, for which the Potency result in [1], in test [4], in [19], in test [10], in test [11] and in test [14] was “inactive” throughout. The Potency entry in [6] and in test [7] was “inactive” each time. For the same molecule, the Potency in test [9] was 20.9 µM (active); in test [3], 5.26 µM (active).

Take `COc1ccc(CCN(C)CCCOc2ccc(S(=O)(=O)c3[nH]c4ccccc4c3C(C)C)cc2)cc1OC`: the Potency entry in test [1], in test [4], in [6], in [7] and in [15] was “inactive” each time. Further, the values for the Potency in test [17] and in test [5] were 19.3 µM (active) and 23.5 µM (active), respectively.

In the case of `Cc1cccc2c1CC[C@H](CN1CCC(c3c(Cl)cccc3Cl)CC1)C[C@@H]2O`, the Potency entry in test [1], in test [3], in test [11], in [13], in [6] and in test [15] was “inactive” throughout. Besides, the Potency was 9.35 µM (active) in [9]; 30.6 µM (active) in [17]; 18.7 µM (active) in test [5]; 5.44 µM (active) in [14]; 33.2 µM (active) in [16].

On to `COc1nccc(-c2c(-c3ccc(F)cc3)ncn2C2CCNCC2)n1`, for which the Potency result in [1], in test [3], in test [4], in test [10], in test [11] and in [5] was “inactive” in each case. The Potency result in test [13], in test [6], in test [7] and in test [18] was “inactive” each time.

For the molecule `NC(N)=Nc1nc(CSCCC(N)=NS(N)(=O)=O)cs1`, the Potency result in test [20], in test [17], in test [4], in [19], in test [12] and in test [13] was “inactive” in each case. The Potency entry in [6], in test [7] and in test [8] was “inactive” each time. Moreover, the Potency in [2] was 11.8 µM (active); in [9], 10.5 µM (active); in test [10], 19.2 µM (active); in test [11] it was 8.33 µM (active).

As to `CN(CC=CC#CC(C)(C)C)Cc1cccc2ccccc12`, the Potency result in test [1], in test [17], in test [4], in [19], in test [10] and in [5] was “inactive” in each case. Moreover, the Potency entry in [12], in test [13], in [14], in test [16], in [6] and in [15] was “inactive” in each case. The Potency result in test [18] is “inactive”.

Regarding `CCOC(=O)[C@H](CCc1ccccc1)N[C@@H](C)C(=O)N1CCCC1C(=O)O` (some centres not stated), the Potency result in test [20], in test [17], in test [4], in [19], in [5] and in test [12] was “inactive” throughout. Moreover, the Potency entry in test [13], in [14], in test [16], in test [6], in test [7] and in [15] was “inactive” throughout. Besides, the Potency entry in test [18] is “inactive”. Also, the values for the Potency in [2], in test [9] and in test [8] were 18.7 µM (active), 8.33 µM (active) and 7.37 µM (active), respectively.
